HT1080NT lethal = kills 2HG-producing HT-1080-NT fibrosarcoma cells; HT-1080-NT fibrosarcoma viability, CellTiter-Glo ATP luminescence, 48 h; Potency, µM (doses to about 46.1 µM), without a hit: at the top dose activity, negative = less viability, actives largely listed as cytotoxic; actives 1.6% (n = 360,000);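 further: NT is the 2HG producing partner of a matched IDH1 knockdown line; potency means the concentration at half of the fitted maximal effect; 0% = DMSO-treated cells and -100% = media-only wells without cells; nearly all actives have a fitted effect of over 55% in size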
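Toxicity toward the 2HG-producing NT line was scored as %Activity, normalised to DMSO and no-cell wells, from CellTiter-Glo luminescence after 48 hours' treatment.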
ELG1 DNA repair = ELG1-dependent DNA repair inhibition; Potency, µM (series often up to 46.1 µM), for the others: top-dose activity change, negative = inhibition, most hits filed as inhibitors; actives 2.3% (n = 330,000); HEK293T ELG1-luciferase reporter, luminescence, 16 h; DNA damage induced by 5-fluorouridine; further: potency means the concentration at half of the fitted maximal effect; nearly all actives have a fitted effect of over 55% in size
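Overnight (16 hr) co-exposure of 2,000 cells/well to 5-fluorouridine and compound at 37 °C preceded detection. Luciferase was quantified via ONE-Glo luminescence; loss of signal denotes inhibition.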
DT40 TDP1 no CPT = qHTS for Inhibitors of human tyrosyl-DNA phosphodiesterase 1 (TDP1): qHTS in cells in absence of CPT; DT40 Tdp1-/- hTDP1 cells, no CPT, ATP luminescence, 48 h; Potency, µM (highest dose often 46.2 µM), without a hit: at the highest dose activity change, negative = growth inhibition, most hits filed as inhibitors; actives 15% (n = 420,000); further: potency means the concentration at half of the fitted maximal effect; nearly all actives have a fitted effect of over 55% in size
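Stably hTDP1-transfected Tdp1-null chicken DT40 cells were treated with library compounds minus camptothecin and grown for at least 48 hr at 37 °C, after which cellular ATP was quantified by luminescence.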
HT1080 IDH1KD tx = kills HT-1080 cells with IDH1 knockdown | AID 686971 | actives 2% (n = 360,000) | Potency, µM (titrated, usually from 46.1 µM), for the others: at the top dose activity, negative = toxicity, usual class: cytotoxic | HT-1080 IDH1 knockdown viability, ATP luminescence, 48 h;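 further: potency means the concentration at half of the fitted maximal effect; 0% = DMSO wells and -100% = cell-free medium wells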
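In this qHTS, HT-1080 cells depleted of IDH1 are exposed for 48 h at 37 °C to compound titrations. Toxicity is scored from CellTiter-Glo luminescence, with DMSO as full viability and medium alone as none.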
IL-1B inflam inh = blocks inflammasome-driven IL-1 beta release | activity change, % at 57.5 µM | THP-1 LPS/ATP IL-1B secretion, AlphaLISA, 16 h; active compounds read low | actives 4.7% (n = 360,000); in the data active means activity change below about -50%; inconclusive means mostly about -30% to -49%
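THP-1 cells pretreated 1 hr with compounds (up to 57.5 uM final), then stimulated with LPS (250 ng/mL final) plus ATP (1.25 mM final); secreted IL-1B measured by AlphaLISA after 16 hr, decreased signal indicating inhibition.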
TDP1 cell CPT = DT40-hTDP1 cell growth loss with CPT; AID 686979; Potency, µM (highest dose often 46.2 µM), for inactives: at the top dose activity change, negative = growth inhibition, most hits filed as inhibitors; chicken DT40 Tdp1-/-;hTDP1 cells + 20 nM CPT, ATP luminescence, 48 h; actives 12% (n = 420,000); further: potency means the concentration at half of the fitted maximal effect; nearly all actives have a fitted effect of over 55% in size
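Cell growth measured by CellTiter-Glo luminescence after a minimum 48 h, 37 C compound exposure with 20 nM CPT in Tdp1-knockout DT40 cells stably expressing hTDP1, seeded 400/well; qHTS titration format.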
The depositor's hits bear a star; i = inactive; ? = inconclusive; . = no result shown; [ ] = remark or other dose. In the library only some 19% were active in any assay of this set; here they are far more common. Unless noted, the call rests on the fitted dose curve; in most records, active means well fitted curve in the direction sought with a large enough effect; inconclusive means small, poorly fitted or top-dose-only effect, or another doubt; inactive means no such curve, though single readings can be large; an effect the other way counts as inactive or inconclusive. Unless noted, on the % scale 0 is the no-effect control and ±100 the full control effect.

SMILES	HT1080NT lethal	ELG1 DNA repair	DT40 TDP1 no CPT	HT1080 IDH1KD tx	IL-1B inflam inh	TDP1 cell CPT
CC1(C(=O)NCCc2ccccc2)Cc2c(-c3ccc4c(c3)OCO4)ccnc2O1 (stereo not given)	?	.	2.9µM*	?	-7	?
Cc1ccc(S(=O)(=O)c2cc3cc(C(=O)Nc4ccc(C)cc4C)ccc3oc2=O)cc1	.	.	-6%	.	.	?
O=C(/C=C/c1ccco1)Nc1ccccc1C(=O)Nc1cccc(C(=O)O)c1	1%	?	2%	0%	22	13%
CC(=O)Nc1ccc(NC(=S)NC(=O)/C=C/c2ccco2)cc1	-19%	-11%	?	-29%	32	?
Cc1cc(C)cc(NC2=C(c3ccccc3)C(=O)c3ccccc32)c1	.	.	?	.	.	21µM*
COc1ccc(OC)c(C2=NOC(C(=O)NCc3cccs3)C2)c1 (stereo not given)	-30%	-5%	7.3µM*	?	39	?
O=C(CCS(=O)(=O)c1ccc(F)cc1)Nc1nnc(-c2ccc(F)cc2)o1	-7%	-6%	16µM*	1%	?	13µM*
Cc1csc(NC(=O)CCS(=O)(=O)c2ccc(Br)cc2)n1	-2%	-4%	23µM*	-6%	15	?
CCCCCn1cnc2c(sc3nc4c(cc32)CSC(C)(C)C4)c1=O	-9%	?	10µM*	-2%	9	?
CC(C)OCc1cc(CN2CCN(c3ccccc3)CC2)c(O)c2ncccc12	.	.	3.3µM*	.	.	4.6µM*
O=C1[C@H]2[C@@H](C(=O)N1c1cc(Cl)cc(Cl)c1)[C@]1(C(=O)Nc3ccccc31)N1CCC[C@@H]21	-17%	?	-6%	?	0	-26%
CCn1c2ccccc2c2nc3cc(OC)c(OC)cc3nc21	?	?	13µM*	?	-52*	13µM*
O=C(c1ccco1)N(Cc1ccc2c(c1)OCO2)Cc1cc2cc3c(cc2[nH]c1=O)OCO3	1%	?	2%	-2%	-12	-4%
N#C/C(=C\c1cccc([N+](=O)[O-])c1)C(=O)NCc1ccc(Cl)cc1	?	?	12µM*	?	-108*	5.8µM*
Cc1ccccc1Nc1nc(N)nc(CSc2nc3ccccc3c(=O)n2C)n1	-17%	?	8.2µM*	-29%	-53*	9.2µM*
Cc1cc(C(=O)Nc2ccccc2-c2nc(CNC(=O)c3ccc(F)cc3F)c(C)o2)c(C)o1	.	.	-20%	.	.	-3%[9.04 µM]
COCC(=O)Nc1nc(-c2ccc(-c3ccccc3)cc2)cs1	-13%	?	?	-14%	-18	?
CCN(C[C@H]1N[C@@](CC)(C(=O)OC)[C@H]2C(=O)N(Cc3ccccc3)C(=O)[C@@H]12)C(=O)Nc1ccc(OC)cc1	1%	21%	-30%	-3%	-10	0%
Cc1cccc(N2CCN(C3(c4ccccc4)C(=O)c4ccccc4C3=O)CC2)c1C	.	.	-16%	.	.	-21%
CCOCc1cc(CN2CCN(c3cccc(Cl)c3)CC2)c(O)c2ncccc12	.	.	7.3µM*	.	.	8.2µM*
O=C(C1CCN(S(=O)(=O)c2cc(Cl)ccc2Cl)CC1)N1CCCC1	-7%	16%	-25%	-3%	-16	-1%
CCOC(=O)CSC1=Nc2ccccc2C2=NC(CCC(=O)NCc3ccc(OC)cc3)C(=O)N12 (stereo not given)	.	.	-20%	.	.	-13%
O=C(C[n+]1cccc2cccc(O)c21)c1ccc(Br)cc1	.	.	-3%	.	.	-10%
COc1ccccc1-c1cc(C(F)(F)F)nc(S(=O)(=O)CCCC(=O)Nc2cc(OC)c(OC)c(OC)c2)n1	.	.	21µM*	.	.	?
O=C(NC1CCCCC1)C(c1ccc(O)cc1)N(CC1CCCO1)C(=O)C1COc2ccccc2O1 (stereo not given)	4.6µM*	-29%	?	4.6µM*	-13	?
SMILES	HT1080NT lethal	ELG1 DNA repair	DT40 TDP1 no CPT	HT1080 IDH1KD tx	IL-1B inflam inh	TDP1 cell CPT
Clc1cccc(-c2ccc(CNCCCN3CCOCC3)o2)c1	-19%	9%	?	-2%	-23	1%
OC(c1cccc(CN2CCCCC2)c1)c1ncc(-c2ccccc2Cl)[nH]1 (stereo not given)	-15%	.	-28%	3%	-24	?
O=C(Cc1csc(N2CCOCC2)n1)N/N=C/c1ccc(Cl)cc1Cl	4%	23µM*	?	1%	-21	?
Cc1ccc(/C=C/c2onc(C)c2S(=O)(=O)N2CCC(C(=O)Nc3cc(F)ccc3F)CC2)cc1	.	.	-21%	.	.	?
C=C(C)C1Cc2c(C)nn(-c3nc(C)cc(C)n3)c2C1 (stereo not given)	-10%	-9%	4.6µM*	-27%	-11	2.3µM*
COc1ccc(-c2nnc(SCc3ccccn3)n2C)cc1	-3%	?	?	21%	11	29µM*
COc1cc(-c2nc3cc(C)ccn3c2NC2CCCCC2)ccc1-c1ccc(C(C)=O)cc1	-20%	?	7.3µM*	?	?	13µM*
Cc1ccc(S(=O)(=O)C(CNC(=O)C(C)C)c2cccs2)cc1 (stereo not given)	16%	0%	13%	2%	-1	-7%
CCc1nn(C(C)C(=O)N2CCN(c3ccc(OC)cc3)CC2)c(=O)c2cc3occc3n12 (stereo not given)	-26%	-11%	7.3µM*	?	22	4.6µM*
COC(=O)C1CCN(S(=O)(=O)c2cc3c4c(c2)CC(=O)N4CCC3)CC1	.	.	-14%	.	.	3%
O=C(CO/N=C/c1ccc(OC(F)F)cc1)NC1CCCCCC1	-14%	?	?	-1%	-57*	?
Cn1c(SCc2cc(=O)c3cc(Cl)ccc3[nH]2)nnc1-c1ccccc1	.	.	21µM*	.	.	13µM*
CC(C)NCC(O)COC1CCC(C(C)(C)C)CC1 (stereo not given)	-30%	-20%	?	?	-12	?
CC1(C(=O)NCc2ccccc2)Cc2c(-c3ccc(C(N)=O)cc3)ccnc2O1 (stereo not given)	?	.	2.1µM*	1.5µM*	44	1.6µM*
CC(=O)Nc1ccc(C(=O)OCC(=O)NCc2ccccc2)cc1	?	1%	21µM*	26µM*	33	?
